An excerpt weighted towards active compounds, which were near 3.4% of everything screened.
KLK7 zymogen act: proKLK7 zymogen activators, primary screen, biochemical, fluorescence intensity. hit rate 0.9% among 370,000. activation, % at 7 µM. Kallikrein-7 (Homo sapiens), P49862. purified proKLK7, EDANS-DABCYL substrate fluorescence; 100% is mature enzyme control, 0% vehicle;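 active = activation above the mean of all tested compounds plus 3 SD, computed per campaign excluding outliers beyond control limits, cut at about 13% in these data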
ADAM17 inh: ADAM17 inhibitors, primary screen, biochemical, QFRET; recombinant ADAM17, EDANS/DABCYL FRET peptide cleavage; inhibition, % at 6.95 µM; hit rate 0.83% among 370,000;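 active = inhibition above the mean of compounds lying between control limits plus 3 SD, set per campaign, cut at about 8.5% in these data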
sPLA2-III inh: human group III sPLA2 inhibitors, primary screen, biochemical, QFRET, BODIPY PC-A2 liposome substrate. QFRET BODIPY PC-A2 liposome hydrolysis, fluorescence. inhibition, % at 12.2 µM. hit rate 0.56% among 370,000. Group 3 secretory phospholipase A2 (Homo sapiens), Q9NZ20;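 active = inhibition above mean plus 3 SD of compounds lying within the high and low control bounds, cut at about 19% in these data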
CendR NRP1 mod: modulators of CendR peptide binding to NRP-1, primary screen, biochemical, fluorescence polarization, uHTS; hit rate 0.85% among 360,000; FAM-RPARPAR peptide binding to NRP-1; AID 602438, 2012; inhibition, % at 25 µM;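 active = inhibition or corrected inhibition above about 18%, plus a signal ratio from 0.5 to 1.5, limit read from the data, passing the limit was not always enough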
ADAM10 inh: human ADAM10 inhibitors, primary screen, biochemical, QFRET, HTS; hit rate 0.62% among 370,000; Disintegrin and metalloproteinase domain-containing protein 10 (Homo sapiens), O14672; recombinant ADAM10, EDANS/DABCYL FRET peptide cleavage, 3 h; inhibition, % at 7 µM; AID 720582, 2013;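 active = inhibition above a per-campaign cutoff equal to the mean of compounds falling between control-based bounds plus 3 SD, cut at about 20% in these data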
Target sequence (O14672 214-748 limits assumed): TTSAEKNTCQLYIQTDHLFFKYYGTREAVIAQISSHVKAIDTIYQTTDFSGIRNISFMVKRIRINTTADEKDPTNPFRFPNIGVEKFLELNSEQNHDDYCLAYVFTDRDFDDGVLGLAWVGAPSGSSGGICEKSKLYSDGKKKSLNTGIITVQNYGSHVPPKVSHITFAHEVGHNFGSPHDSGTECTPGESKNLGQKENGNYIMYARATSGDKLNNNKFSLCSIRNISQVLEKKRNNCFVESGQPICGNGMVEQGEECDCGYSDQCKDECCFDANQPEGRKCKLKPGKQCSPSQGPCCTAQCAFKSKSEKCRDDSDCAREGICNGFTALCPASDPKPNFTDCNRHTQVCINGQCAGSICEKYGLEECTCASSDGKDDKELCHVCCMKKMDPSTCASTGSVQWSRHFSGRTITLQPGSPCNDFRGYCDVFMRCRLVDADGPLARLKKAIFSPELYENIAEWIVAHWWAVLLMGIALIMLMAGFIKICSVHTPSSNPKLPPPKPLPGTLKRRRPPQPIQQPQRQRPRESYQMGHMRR
ADAM10 confirm: human ADAM10 inhibitors, confirmation, biochemical, QFRET, triplicate; shares compounds with ADAM10 inh; ADAM10 QFRET peptide cleavage, EDANS fluorescence; inhibition, % at 6.95 µM; hit rate 1% among 2,100; AID 743208, 2013;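 active = inhibition above about 20% chosen separately for each screening run, limit read from the data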
ADAM17 ctr: ADAM17 inhibitors, counter-screen for ADAM10 exosite inhibitor project, biochemical, QFRET, high throughput; AID 743214, 2013; shares compounds with ADAM10 inh; inhibition, % at 6.95 µM; hit rate 0.5% among 2,100; ADAM17 QFRET peptide cleavage, EDANS fluorescence;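 active = mean triplicate inhibition above the solvent-only control wells' mean plus 3 SD, cut at about 12% in these data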
ADAM10 ctr: ADAM10 inhibitors, counter-screen for ADAM17 exosite inhibitor project, biochemical, FRET, human ADAM10; shares compounds with ADAM17 inh; hit rate 47% among 2,900; inhibition, % at 6.95 µM; recombinant ADAM10, EDANS/DABCYL FRET peptide cleavage, 3 h; AID 743256, 2014;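 active = mean inhibition over the triplicate runs exceeds the activity threshold set in the earlier primary screen, cut at about 20% in these data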
ADAM17 confirm: ADAM17 inhibitors, hit retest, confirmation, biochemical, QFRET peptide cleavage; shares compounds with ADAM17 inh; recombinant ADAM17, EDANS/DABCYL QFRET peptide cleavage; inhibition, % at 6.95 µM; hit rate 65% among 2,900;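 active = mean inhibition across replicates above the hit cutoff set in the primary screen, cut at about 8.5% in these data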
Numbers stand for hits.

For FC(F)(F)c1cccc(NC(=S)NNC(=S)NCc2ccccc2)c1 the results were KLK7 zymogen act inactive, ADAM17 inh 12, sPLA2-III inh inactive, CendR NRP1 mod inactive, ADAM10 inh 20, ADAM10 confirm inactive, ADAM17 ctr inactive, ADAM10 ctr 31 and ADAM17 confirm 19.
`Cc1ccc(NC(=O)c2nc[nH]c2C(=O)N[C@@H](C)C(=O)OC(C)(C)C)cc1` gave KLK7 zymogen act inactive, ADAM17 inh 14, sPLA2-III inh inactive, CendR NRP1 mod inactive, ADAM10 inh 27, ADAM10 confirm inactive, ADAM17 ctr inactive, ADAM10 ctr 28 and ADAM17 confirm 12.
O=C(Nc1ccc(Cl)cc1)OC[C@@H]1CSCCS(=O)(=O)N1 was read as KLK7 zymogen act inactive, ADAM17 inh inactive, sPLA2-III inh inactive and ADAM10 inh inactive.
CC1=C(C(=O)Nc2ccc([N+](=O)[O-])cc2)C(c2cccc(C(F)(F)F)c2)NC(=S)N1c1ccccc1 (stereo not given) was read as KLK7 zymogen act inactive, ADAM17 inh 18, sPLA2-III inh inactive, CendR NRP1 mod inactive, ADAM10 inh 34, ADAM10 confirm inactive, ADAM17 ctr inactive, ADAM10 ctr 59 and ADAM17 confirm 32.
For C[C@@H](NC(=O)c1nc[nH]c1C(=O)NCc1ccc(CNC(=O)OC(C)(C)C)cc1)c1ccccc1 the results were KLK7 zymogen act inactive, ADAM17 inh 17, sPLA2-III inh inactive, CendR NRP1 mod inactive, ADAM10 inh 45, ADAM10 confirm inactive, ADAM17 ctr inactive, ADAM10 ctr 22 and ADAM17 confirm 16.
For Cc1ncc2c(n1)-c1cc(F)ccc1SC2 the results were KLK7 zymogen act inactive, ADAM17 inh inactive, sPLA2-III inh inactive, CendR NRP1 mod inactive and ADAM10 inh inactive.
`N#CCC[C@@H]1CC[C@]2(CCCN(C(=O)c3ccc4ccccc4n3)C2)O1` gave KLK7 zymogen act inactive, ADAM17 inh inactive, sPLA2-III inh inactive and ADAM10 inh inactive.
CC(C)(C)OC(=O)C(Cc1ccc(OC(C)(C)C)cc1)NC(=O)CNC(=O)OCc1ccccc1 (stereo not given) was read as KLK7 zymogen act inactive, ADAM17 inh 13, sPLA2-III inh inactive, CendR NRP1 mod inactive, ADAM10 inh 25, ADAM10 confirm inactive, ADAM17 ctr inactive, ADAM10 ctr inactive and ADAM17 confirm inactive.
`CC(C)(C)NC(=O)CSc1nc2ccc(NC(=O)CSc3nnnn3Cc3ccccc3)cc2s1` gave KLK7 zymogen act inactive, ADAM17 inh 9.8, sPLA2-III inh inactive, CendR NRP1 mod inactive, ADAM10 inh 25, ADAM10 confirm inactive, ADAM17 ctr inactive, ADAM10 ctr 22 and ADAM17 confirm 14.
O=C(NCCCc1ccccc1)[C@H](Cc1c[nH]c2ccccc12)NC1(C(=O)NCCc2c[nH]c3ccccc23)CCC1 was read as ADAM17 inh 16, sPLA2-III inh inactive, ADAM10 inh 31, ADAM10 confirm inactive, ADAM17 ctr inactive, ADAM10 ctr 30 and ADAM17 confirm 14.
Screening O=[N+]([O-])c1cccnc1N1CCC(c2cc(-c3ccc(Cl)cc3Cl)n[nH]2)CC1 returned KLK7 zymogen act inactive, ADAM17 inh 11, sPLA2-III inh inactive, CendR NRP1 mod inactive, ADAM10 inh 30, ADAM10 confirm inactive, ADAM17 ctr inactive, ADAM10 ctr 31 and ADAM17 confirm 17.
Screening COC(=O)C1=C(C)N(C)C(=NCc2ccc(OC)cc2)NC1c1ccc(Cl)cc1 (stereo not given) returned KLK7 zymogen act inactive, ADAM17 inh inactive, sPLA2-III inh inactive and ADAM10 inh inactive.
Screening Cc1ccc(-n2c(Cc3cccs3)nnc2SCC(=O)Nc2ccccc2-c2ccccc2)cc1 returned KLK7 zymogen act inactive, ADAM17 inh inactive, sPLA2-III inh inactive and ADAM10 inh inactive.
Screening Cc1occc1-c1nnc(SCC(=O)N[C@@H]2CCc3ccccc32)n1-c1ccccc1 returned KLK7 zymogen act inactive, ADAM17 inh inactive, sPLA2-III inh inactive and ADAM10 inh inactive.
Cc1ccc(CNC(=O)CCS(=O)(=O)c2cc3c(cc2Br)CCN3C(=O)C2CC2)o1 was read as KLK7 zymogen act inactive, ADAM17 inh inactive, sPLA2-III inh inactive and ADAM10 inh inactive.
Screening Cc1nc2ccc(S(=O)(=O)NCC(=O)N(C)Cc3ccc(F)cc3)cc2s1 returned KLK7 zymogen act inactive, ADAM17 inh inactive, sPLA2-III inh inactive and ADAM10 inh inactive.
For Cc1ccc(C(=O)Oc2cccc(NC(=O)c3ccccc3)c2)cc1C the results were KLK7 zymogen act inactive, ADAM17 inh 13, sPLA2-III inh inactive, CendR NRP1 mod inactive, ADAM10 inh 25, ADAM10 confirm inactive, ADAM17 ctr inactive, ADAM10 ctr 24 and ADAM17 confirm 14.
COc1ccc(Cl)c(NC(=O)C/C(C)=N/NC(=O)CCc2ccccc2)c1 was read as KLK7 zymogen act inactive, ADAM17 inh 11, sPLA2-III inh inactive, CendR NRP1 mod inactive, ADAM10 inh 25, ADAM10 confirm inactive, ADAM17 ctr inactive, ADAM10 ctr inactive and ADAM17 confirm inactive.
For COc1ccc(C(=O)Nc2ccccc2C(N)=O)cc1 the results were KLK7 zymogen act inactive, ADAM17 inh inactive, sPLA2-III inh inactive, CendR NRP1 mod inactive and ADAM10 inh inactive.

Screens: PubChem, several laboratories
